Assays:
Assay in all cases: PBM binding z-score (relative to random genomic background probes); higher = stronger binding; sequences stand for … in GC…GCGATTGACAGCGTAGAATGAAGG
[1] = tested on: FXR:RXRa (NR concentration 270 nM, RXRa partner concentration 90 nM)
Outline: (§1)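 Ligand-free nuclear receptor dimers were bound for 1 h to custom Agilent 4×180K protein-binding microarrays. Detection used antibodies against each partner (one per run). Binding z-scores rest on regression-normalized fluorescence, with random background probes as the reference.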

[2] = tested on: LXRa:RXRa (NR concentration 270 nM, RXRa partner concentration 90 nM)
Outline: as §1

[3] = tested on: LXRa homodimer (NR concentration 270 nM)
Outline: as §1

[4] = tested on: LXRb:RXRa (NR concentration 270 nM, RXRa partner concentration 90 nM)
Outline: as §1

[5] = tested on: LXRb homodimer (NR concentration 270 nM)
Outline: as §1

[6] = tested on: PPARa:RXRa (NR concentration 270 nM, RXRa partner concentration 90 nM)
Outline: as §1

[7] = tested on: PPARg:RXRa (NR concentration 180 nM, RXRa partner concentration 90 nM)
Outline: as §1

[8] = tested on: PPARg:RXRa 270nM:90nM, anti-RXR (NR concentration 270 nM, RXRa partner concentration 90 nM)
Outline: as §1

[9] = tested on: PPARg:RXRa 30nM:10nM, anti-RXR (NR concentration 30 nM, RXRa partner concentration 10 nM)
Outline: as §1

[10] = tested on: PPARg:RXRa 90nM:30nM, anti-RXR (NR concentration 90 nM, RXRa partner concentration 30 nM)
Outline: as §1

[11] = tested on: PPARg:RXRa DBDmut IVT, anti-RXR (DBD mutation: RXRa K156A/R161A, NR concentration 270 nM, RXRa partner concentration 90 nM)
Outline: as §1

[12] = tested on: PPARg:RXRa IVT, anti-PPARg (NR concentration 270 nM, RXRa partner concentration 90 nM)
Outline: as §1

[13] = tested on: PPARg DBDmut:RXRa IVT, anti-PPARg (DBD mutation: PPARg1 K132A/R137A, NR concentration 270 nM, RXRa partner concentration 90 nM)
Outline: as §1

[14] = tested on: PPARg DBDmut IVT, anti-PPARg (DBD mutation: PPARg1 K132A/R137A, NR concentration 270 nM)
Outline: as §1

[15] = tested on: PPARg homodimer (NR concentration 180 nM)
Outline: as §1

[16] = tested on: PXR:RXRa (NR concentration 270 nM, RXRa partner concentration 90 nM)
Outline: as §1

[17] = tested on: PXR homodimer (NR concentration 270 nM)
Outline: as §1

[18] = tested on: RARa:RXR (NR concentration 270 nM, RXRa partner concentration 90 nM)
Outline: as §1

[19] = tested on: RARa homodimer (NR concentration 270 nM)
Outline: as §1

[20] = tested on: RARb:RXRa (NR concentration 270 nM, RXRa partner concentration 90 nM)
Outline: as §1

| Sequence | PBM binding z-score [1] | PBM binding z-score [2] | PBM binding z-score [3] | PBM binding z-score [4] | PBM binding z-score [5] | PBM binding z-score [6] | PBM binding z-score [7] | PBM binding z-score [8] | PBM binding z-score [9] | PBM binding z-score [10] | PBM binding z-score [11] | PBM binding z-score [12] | PBM binding z-score [13] | PBM binding z-score [14] | PBM binding z-score [15] | PBM binding z-score [16] | PBM binding z-score [17] | PBM binding z-score [18] | PBM binding z-score [19] | PBM binding z-score [20] |
| --- | --- | --- | --- | --- | --- | --- | --- | --- | --- | --- | --- | --- | --- | --- | --- | --- | --- | --- | --- | --- |
| GCATATCGGTAATACAAGGTGAAAGTCCGATTGT | 0.694 | 0.4 | 0.294 | 0.243 | -0.333 | 0.84 | 0.415 | 0.8 | 0.385 | 0.634 | 0.472 | 0.945 | 0.308 | 0.208 | 0.544 | 0.155 | 0.188 | 0.793 | 0.00157 | 0.541 |
| CAAACTAGGTAACGAAAGGTCAAAGTCGAATGAC | 4.96 | 7.4 | 6.74 | 6.41 | 2.26 | 5.8 | 6.82 | 6.42 | 3.66 | 5.76 | 7.04 | 6.76 | 1.27 | 1.33 | 3.34 | 5.5 | 1.94 | 5.55 | 2.01 | 4.38 |
| TCGAGTAGTTTAGGGGCATTCAGAATGGCGTCGA | -0.0607 | 0.048 | -0.581 | 0.829 | -0.452 | 0.549 | -0.393 | 0.237 | 0.631 | 0.559 | 0.75 | -0.281 | -0.799 | -1.01 | -0.288 | 0.444 | -0.187 | 0.532 | -0.906 | 0.653 |
| GATACAGGCTCAGCTAGAGGCCAGAGTATGGAAA | -0.845 | -1.13 | -0.652 | -1.25 | -1.62 | -1.21 | 0.137 | -0.746 | -0.505 | -0.667 | -1.07 | -0.379 | -0.391 | -1.01 | -0.531 | -0.951 | -0.872 | -0.733 | -0.86 | -0.294 |
| CGTCAAAGTTCAACTAAGCTAACGTAAAGCACGC | 6.6 | 6.23 | 4.14 | 4.26 | 2.57 | 5.08 | 4.95 | 5.46 | 1.83 | 4.48 | 0.667 | 1.69 | 1.11 | 1.29 | 3.28 | 4.69 | 4.44 | 3.82 | 2.34 | 5.31 |
| CCTATTAGTGGACCATAAGGGCAACCGAAGCTCG | 0.107 | 0.131 | 0.000985 | 0.0463 | 0.134 | 0.591 | 0.711 | 1.08 | 0.116 | 0.489 | 1.43 | 0.991 | 0.0446 | -0.555 | 0.856 | 0.215 | 0.612 | 0.424 | 0.803 | 1.22 |
| CCGACTGGGACAAGGTTACCATAACGCACAGCCA | 0.29 | 0.604 | -0.141 | 0.507 | -0.706 | 1.49 | 1.92 | 2.18 | 0.494 | 1.59 | 2.14 | 2.07 | -0.366 | -0.958 | 0.825 | 0.206 | -0.361 | 0.82 | 0.13 | 0.882 |
| CCTACTGGGCCATCAGGTCATTGTTATCAACGTT | 1.46 | 1.31 | 1.14 | 1.7 | -0.00639 | 2.76 | 2.54 | 3.66 | 1.36 | 2.74 | 4.42 | 5.23 | 1.61 | 0.711 | 1.35 | 1.63 | 0.409 | 2.03 | 0.317 | 2.07 |
| TCTATTAGTTGATTAGGTCAACCGAAACAGCGGA | 1.7 | 2 | 1.49 | 2.02 | 1.35 | 2.94 | 1.16 | 3.19 | 3.91 | 3.59 | 2.89 | 3.1 | 1.43 | 1.8 | 2.28 | 2.03 | 0.923 | 2.56 | 1.9 | 2.73 |
| GCTGCTAGCTCAACTGATGGTCAGCTAAAGCTCG | -0.673 | -0.959 | -0.842 | -1.01 | -1.05 | -1.23 | -0.747 | -1.13 | -1.24 | -1.15 | -0.64 | -0.817 | -1.66 | -1.33 | -1.88 | -0.933 | -1.77 | -1.22 | -1.08 | -0.407 |
| TCTCGGAGGACACGAAGTTCAGAGCTTTCCAGAG | 0.621 | 0.0816 | -0.00666 | 0.0852 | -0.97 | 0.472 | -0.146 | 1.2 | 2.18 | 1.76 | 1.43 | -0.00253 | -0.707 | -1.05 | -0.195 | 1.39 | 2.87 | 0.555 | -0.518 | 2.36 |
| CGGCAAAGTTCAACTAAGGTAACGTAAAGCACGC | 7.42 | 5.93 | 2.94 | 3.99 | 1.22 | 5.03 | 4.7 | 5.19 | 1.6 | 3.81 | 0.283 | 1.29 | -0.451 | -0.173 | 3.39 | 5.43 | 2.72 | 3.93 | 0.447 | 5.16 |
| CCTACTGGGCCAAGGTCAGTGATCAGTCAAAGCA | 0.749 | 0.797 | 0.0206 | 0.924 | -0.982 | 2.46 | 2.73 | 3.3 | 0.671 | 2.45 | 3.15 | 4.03 | 0.453 | -1.43 | 1.3 | 1.14 | -0.136 | 1.75 | -0.243 | 2.89 |
| GCTTGAAGATCAAGGTTAAGAAAGACTAAGCTAA | 0.0422 | 0.502 | -0.466 | 0.434 | -0.944 | 1.44 | 0.0751 | 0.707 | 0.116 | 0.552 | -0.184 | -0.042 | 0.0638 | -0.723 | -0.0355 | 0.112 | -0.655 | 0.675 | -0.598 | 0.778 |
| ACTATTAGTTGACTCAGGGCAACCGATACGACGC | 0.117 | 0.225 | 0.326 | 0.195 | 0.862 | 0.023 | 0.893 | 0.163 | 0.201 | 0.123 | 0.402 | 0.739 | 1.01 | 1.08 | 0.52 | 0.329 | 0.569 | 0.544 | 0.791 | 0.893 |
| CCTACTGGGCCATCAGGTCAATGATATCAACGTT | 1.53 | 0.905 | 0.486 | 1.15 | -0.402 | 2.54 | 2.79 | 3.37 | 0.642 | 2.76 | 4.61 | 5.43 | 0.416 | 0.266 | 1.14 | 1.16 | 0.0872 | 1.6 | -0.0644 | 2.19 |
| GCAGACAGGTGAAACGCAGGTAACTCACGGTGGC | -0.0802 | 0.186 | -0.449 | -0.389 | -1.17 | 0.612 | 0.796 | -0.183 | -0.533 | -0.11 | 1.05 | 0.811 | 0.104 | -0.094 | -0.18 | -0.51 | -0.98 | 0.0228 | -0.454 | 0.558 |
| TCACCAAGGTGAGCTGAGGTCGTTGATCCAACTC | 1.24 | 0.999 | -0.747 | 0.743 | -1.63 | 1.6 | 0.00194 | 1.01 | 0.915 | 0.958 | 1.73 | 1.53 | -0.807 | -0.69 | 0.0757 | 5.13 | -0.0817 | 2.65 | -0.943 | 1.61 |
| TCTCGGAGGACACGAAGGGTCAGAGCTCGACATC | 1.35 | 1.66 | -0.0975 | 1.19 | -1.38 | 2.06 | 0.488 | 1.25 | 1.85 | 1.44 | 1.38 | 0.541 | -0.0647 | -1.25 | 0.446 | 1.66 | -0.67 | 2.31 | -0.314 | 3.14 |

From the supplement of paper PMC6555819
